# Laboratory results from publication PMC11006913.
# Columns and labels:
# Experiment in all cases: PBM; 200 nM protein, PBS
# Details in all cases: dsDNA, one strand shown
# HOXD13 [1] = biological target: HOXD13 (Homo sapiens, UniProt P35453 263-343, T313R)
# PITX2 = PITX2 (Homo sapiens, UniProt Q99697 72-157)
# HOXD13 [2] = biological target: HOXD13 (Homo sapiens, UniProt P35453 263-343)
# HOXD13 [3] = biological target: HOXD13 (Homo sapiens, UniProt P35453 263-343, T313A)
# PROP1 [4] = biological target: PROP1 (Homo sapiens, UniProt O75360 56-141)
# PROP1 [5] = biological target: PROP1 (Homo sapiens, UniProt O75360 56-141, R99H)
# PROP1 [6] = biological target: PROP1 (Homo sapiens, UniProt O75360 56-141, F88S)
# NKX2-5 [7] = biological target: NKX2-5 (Homo sapiens, UniProt P52952 125-210, R139K)
# NKX2-5 [8] = biological target: NKX2-5 (Homo sapiens, UniProt P52952 125-210)
# NKX3-2 [9] = biological target: NKX3-2 (Homo sapiens, UniProt P78367 192-278, P234S)
# NKX3-2 [10] = biological target: NKX3-2 (Homo sapiens, UniProt P78367 192-278)
# NKX2-6 = biological target: T1, NKX2-6 (Homo sapiens, UniProt A6NCS4 118-204, F151L)
# T1 sequence: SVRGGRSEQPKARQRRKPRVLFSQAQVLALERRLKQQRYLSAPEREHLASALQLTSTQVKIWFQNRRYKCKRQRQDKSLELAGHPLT
# Sequence of NKX2-5 (Homo sapiens, UniProt P52952 125-210, R139K) (P52952 125-210 R139K): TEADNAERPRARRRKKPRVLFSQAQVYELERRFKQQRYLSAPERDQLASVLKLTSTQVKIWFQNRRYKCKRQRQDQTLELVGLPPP
# Sequence of NKX2-5 (Homo sapiens, UniProt P52952 125-210) (P52952 125-210): as the sequence (P52952 125-210 R139K) above, with K15R counted along it
# Sequence of HOXD13 (Homo sapiens, UniProt P35453 263-343) (P35453 263-343): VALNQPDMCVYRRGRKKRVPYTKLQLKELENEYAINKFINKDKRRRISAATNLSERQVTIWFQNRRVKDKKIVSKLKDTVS
# Sequence of HOXD13 (Homo sapiens, UniProt P35453 263-343, T313R) (P35453 263-343 T313R): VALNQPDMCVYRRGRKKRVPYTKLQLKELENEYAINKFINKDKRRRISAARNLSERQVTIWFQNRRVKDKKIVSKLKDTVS
# Sequence of HOXD13 (Homo sapiens, UniProt P35453 263-343, T313A) (P35453 263-343 T313A): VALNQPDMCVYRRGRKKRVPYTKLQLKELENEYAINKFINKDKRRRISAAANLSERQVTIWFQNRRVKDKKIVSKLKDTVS
# Sequence of PROP1 (Homo sapiens, UniProt O75360 56-141, R99H) (O75360 56-141 R99H): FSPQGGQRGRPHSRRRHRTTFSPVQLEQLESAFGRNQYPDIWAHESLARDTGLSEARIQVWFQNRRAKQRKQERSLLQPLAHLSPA
# Sequence of NKX3-2 (Homo sapiens, UniProt P78367 192-278, P234S) (P78367 192-278 P234S): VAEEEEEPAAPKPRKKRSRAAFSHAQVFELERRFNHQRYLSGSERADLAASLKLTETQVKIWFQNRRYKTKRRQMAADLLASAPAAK
# Sequence of NKX3-2 (Homo sapiens, UniProt P78367 192-278) (P78367 192-278): as the sequence (P78367 192-278 P234S) above, with S43P counted along it
# Sequence of PROP1 (Homo sapiens, UniProt O75360 56-141) (O75360 56-141): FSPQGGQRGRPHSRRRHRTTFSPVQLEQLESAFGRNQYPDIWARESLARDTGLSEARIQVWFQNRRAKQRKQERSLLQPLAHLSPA
# Sequence of PROP1 (Homo sapiens, UniProt O75360 56-141, F88S) (O75360 56-141 F88S): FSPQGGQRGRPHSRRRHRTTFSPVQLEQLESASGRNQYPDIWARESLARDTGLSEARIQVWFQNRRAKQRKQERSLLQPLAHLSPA
sequence,measurement,setting,value
CGGTGGAG,binding signal,HOXD13 [1],"9.59 upbm affinity estimate (log intensity, higher = more binding, comparable within an allelic series)"
same,binding signal,PITX2,"8.06 upbm affinity estimate (log intensity, higher = more binding, comparable within an allelic series)"
same,binding signal,HOXD13 [2],"9.6 upbm affinity estimate (log intensity, higher = more binding, comparable within an allelic series)"
same,binding signal,HOXD13 [3],"9.64 upbm affinity estimate (log intensity, higher = more binding, comparable within an allelic series)"
CAGGTCGC,binding signal,HOXD13 [1],"9.62 upbm affinity estimate (log intensity, higher = more binding, comparable within an allelic series)"
same,binding signal,HOXD13 [2],"9.82 upbm affinity estimate (log intensity, higher = more binding, comparable within an allelic series)"
same,binding signal,HOXD13 [3],"9.97 upbm affinity estimate (log intensity, higher = more binding, comparable within an allelic series)"
GCGCGTCC,binding signal,PROP1 [4],"6.74 upbm affinity estimate (log intensity, higher = more binding, comparable within an allelic series)"
same,binding signal,PROP1 [5],"6.79 upbm affinity estimate (log intensity, higher = more binding, comparable within an allelic series)"
same,binding signal,PROP1 [6],"6.63 upbm affinity estimate (log intensity, higher = more binding, comparable within an allelic series)"
ATAAGTGA,binding signal,NKX2-5 [7],"12.2 upbm affinity estimate (log intensity, higher = more binding, comparable within an allelic series)"
same,binding signal,NKX2-5 [8],"12 upbm affinity estimate (log intensity, higher = more binding, comparable within an allelic series)"
CGACACTC,binding signal,NKX2-5 [7],"10.6 upbm affinity estimate (log intensity, higher = more binding, comparable within an allelic series)"
same,binding signal,NKX2-5 [8],"10.5 upbm affinity estimate (log intensity, higher = more binding, comparable within an allelic series)"
CGGACCCC,binding signal,NKX2-5 [7],"9.12 upbm affinity estimate (log intensity, higher = more binding, comparable within an allelic series)"
same,binding signal,NKX2-5 [8],"9.03 upbm affinity estimate (log intensity, higher = more binding, comparable within an allelic series)"
CAGTTGGC,binding signal,NKX2-5 [7],"8.87 upbm affinity estimate (log intensity, higher = more binding, comparable within an allelic series)"
same,binding signal,NKX2-5 [8],"8.7 upbm affinity estimate (log intensity, higher = more binding, comparable within an allelic series)"
CCACTAGA,binding signal,NKX2-5 [7],"11.3 upbm affinity estimate (log intensity, higher = more binding, comparable within an allelic series)"
same,binding signal,NKX2-5 [8],"11.2 upbm affinity estimate (log intensity, higher = more binding, comparable within an allelic series)"
AAAGTGCC,binding signal,NKX2-5 [7],"11.6 upbm affinity estimate (log intensity, higher = more binding, comparable within an allelic series)"
same,binding signal,NKX2-5 [8],"11.7 upbm affinity estimate (log intensity, higher = more binding, comparable within an allelic series)"
AAGTGAGT,binding signal,NKX2-5 [7],"11.4 upbm affinity estimate (log intensity, higher = more binding, comparable within an allelic series)"
same,binding signal,NKX2-5 [8],"11.4 upbm affinity estimate (log intensity, higher = more binding, comparable within an allelic series)"
CACAAGAG,binding signal,NKX2-5 [7],"11.1 upbm affinity estimate (log intensity, higher = more binding, comparable within an allelic series)"
same,binding signal,NKX2-5 [8],"11 upbm affinity estimate (log intensity, higher = more binding, comparable within an allelic series)"
GCCGACCC,binding signal,NKX2-5 [7],"8.84 upbm affinity estimate (log intensity, higher = more binding, comparable within an allelic series)"
same,binding signal,NKX2-5 [8],"8.81 upbm affinity estimate (log intensity, higher = more binding, comparable within an allelic series)"
TATGAAGA,binding signal,NKX2-5 [7],"10.8 upbm affinity estimate (log intensity, higher = more binding, comparable within an allelic series)"
same,binding signal,NKX2-5 [8],"10.7 upbm affinity estimate (log intensity, higher = more binding, comparable within an allelic series)"
CACTGCCG,binding signal,NKX2-5 [7],"9 upbm affinity estimate (log intensity, higher = more binding, comparable within an allelic series)"
same,binding signal,NKX2-5 [8],"8.89 upbm affinity estimate (log intensity, higher = more binding, comparable within an allelic series)"
CTAGTACA,binding signal,NKX2-5 [7],"10.5 upbm affinity estimate (log intensity, higher = more binding, comparable within an allelic series)"
same,binding signal,NKX2-5 [8],"10.6 upbm affinity estimate (log intensity, higher = more binding, comparable within an allelic series)"
ACGGTCCA,binding signal,NKX2-5 [7],"8.85 upbm affinity estimate (log intensity, higher = more binding, comparable within an allelic series)"
same,binding signal,NKX3-2 [9],"10.5 upbm affinity estimate (log intensity, higher = more binding, comparable within an allelic series)"
same,binding signal,NKX2-5 [8],"8.85 upbm affinity estimate (log intensity, higher = more binding, comparable within an allelic series)"
same,binding signal,NKX3-2 [10],"10.5 upbm affinity estimate (log intensity, higher = more binding, comparable within an allelic series)"
ACCGCGGC,binding signal,NKX2-5 [7],"8.83 upbm affinity estimate (log intensity, higher = more binding, comparable within an allelic series)"
same,binding signal,NKX2-5 [8],"8.84 upbm affinity estimate (log intensity, higher = more binding, comparable within an allelic series)"
CCCTTGAC,binding signal,NKX2-5 [7],"11.1 upbm affinity estimate (log intensity, higher = more binding, comparable within an allelic series)"
same,binding signal,NKX2-5 [8],"11.1 upbm affinity estimate (log intensity, higher = more binding, comparable within an allelic series)"
CCCTAAGA,binding signal,NKX2-5 [7],"10.8 upbm affinity estimate (log intensity, higher = more binding, comparable within an allelic series)"
same,binding signal,NKX2-5 [8],"10.8 upbm affinity estimate (log intensity, higher = more binding, comparable within an allelic series)"
CAAGTGCC,binding signal,NKX2-5 [7],"12.3 upbm affinity estimate (log intensity, higher = more binding, comparable within an allelic series)"
same,binding signal,NKX2-6,"10.6 upbm affinity estimate (log intensity, higher = more binding, comparable within an allelic series)"
AAGTAGGG,binding signal,NKX2-5 [7],"10.9 upbm affinity estimate (log intensity, higher = more binding, comparable within an allelic series)"
same,binding signal,NKX2-5 [8],"10.9 upbm affinity estimate (log intensity, higher = more binding, comparable within an allelic series)"
AACGCGGA,binding signal,NKX2-5 [7],"8.76 upbm affinity estimate (log intensity, higher = more binding, comparable within an allelic series)"
same,binding signal,NKX2-5 [8],"8.8 upbm affinity estimate (log intensity, higher = more binding, comparable within an allelic series)"
CGGCCAGC,binding signal,NKX2-5 [7],"8.6 upbm affinity estimate (log intensity, higher = more binding, comparable within an allelic series)"
same,binding signal,NKX2-5 [8],"8.71 upbm affinity estimate (log intensity, higher = more binding, comparable within an allelic series)"
CCGTCCCG,binding signal,NKX2-5 [7],"8.71 upbm affinity estimate (log intensity, higher = more binding, comparable within an allelic series)"
same,binding signal,NKX2-5 [8],"8.66 upbm affinity estimate (log intensity, higher = more binding, comparable within an allelic series)"
ACCATGGT,binding signal,NKX2-5 [7],"9.14 upbm affinity estimate (log intensity, higher = more binding, comparable within an allelic series)"
same,binding signal,NKX2-5 [8],"9.06 upbm affinity estimate (log intensity, higher = more binding, comparable within an allelic series)"
GGCTCTTA,binding signal,NKX2-5 [7],"11.7 upbm affinity estimate (log intensity, higher = more binding, comparable within an allelic series)"
same,binding signal,NKX2-5 [8],"11.6 upbm affinity estimate (log intensity, higher = more binding, comparable within an allelic series)"
AATCTTGA,binding signal,NKX2-5 [7],"10.5 upbm affinity estimate (log intensity, higher = more binding, comparable within an allelic series)"
same,binding signal,NKX2-5 [8],"10.5 upbm affinity estimate (log intensity, higher = more binding, comparable within an allelic series)"
CGGCGTAC,binding signal,NKX2-5 [7],"8.9 upbm affinity estimate (log intensity, higher = more binding, comparable within an allelic series)"
same,binding signal,NKX2-5 [8],"8.89 upbm affinity estimate (log intensity, higher = more binding, comparable within an allelic series)"
AGCCACTC,binding signal,NKX2-5 [7],"11.6 upbm affinity estimate (log intensity, higher = more binding, comparable within an allelic series)"
same,binding signal,NKX2-5 [8],"11.5 upbm affinity estimate (log intensity, higher = more binding, comparable within an allelic series)"
CACTAAAG,binding signal,NKX2-5 [7],"10.9 upbm affinity estimate (log intensity, higher = more binding, comparable within an allelic series)"
same,binding signal,NKX2-5 [8],"10.8 upbm affinity estimate (log intensity, higher = more binding, comparable within an allelic series)"
